In PubChem BioAssay (NCI):
The panel holds about 83,000 compounds, 20% with a hit somewhere; the sample as a whole holds those more often.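 A percent growth of 40 corresponds to 60% growth inhibition; 0 means no net growth; -100 means all cells died. Active threshold: below 10.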 Values without a mark were called inactive. The source made the active and inactive calls.

Assays:
Test in all cases: NCI-60 one-dose screen, 48 h (100 = growth as untreated, 0 = no growth, -100 = all killed)
Conditions in all cases: 10 µM unless noted
[1] = test system: NCI-H23 lung
[2] = test system: NCI-H322M lung
[3] = test system: HOP-62 NSCLC
[4] = test system: NCI-H460 lung
[5] = test system: HOP-92 NSCLC
[6] = test system: NCI-H522 lung
[7] = test system: A549/ATCC NSCLC
[8] = test system: 786-0 renal
[9] = test system: COLO 205 colon

SMILES | growth [1] | growth [2] | growth [3] | growth [4] | growth [5] | growth [6] | growth [7] | growth [8] | growth [9]
Fc1ccc(/C=C/[C@@H]2C[C@@H](F)CCO2)cc1 | 104% | 82.1% | 105% | 99.7% | 73.6% | 91% | 106% | 94.4% | 102%
CN1CCN(Cc2ccc(NC(=O)c3cncc(C#Cc4cnc(N)cc4C#N)c3)cc2C(F)(F)F)CC1 | 15.3% | 17% | 12.1% | 7.15% (active) | -5.52% (active) | 9.51% (active) | 19.2% | 24.9% | -31.2% (active)
C=CCN=c1sc(-c2ccc3ccccc3c2)cn1NC(=O)c1cc2ccc1CCc1ccc(cc1)CC2 | 55.8% | 97.6% | 75.2% | 52.3% | 59.6% | 76.4% | 56.1% | 70.1% | 44.5%
COc1ccccc1S(=O)(=O)Nc1ccc2c3c(cc(CCC(=O)NCCCCNc4cccc5c4C(=O)N(C4CCC(=O)NC4=O)C5=O)cc13)C(=O)N2C (stereo not given) | 70.3% | -3.45% (active) | 2.74% (active) | 97.8% | -10.7% (active) | 26.2% | 56.1% | 20.4% | 2.62% (active)
CCN1C2CCC1/C(=C\c1ccccc1)C(=O)/C2=C/c1ccccc1 | 32.5% | 51.6% | 59.8% | 51.5% | 58.5% | – | 72.9% | 57.2% | 43.5%
Cc1ccc(S(=O)(=O)OC[C@]23CCC(C)(C)C[C@H]2C2=CC[C@@H]4[C@@]5(C)CCCNC(C)(C)[C@@H]5CC[C@@]4(C)[C@]2(C)CC3)cc1 | 73.7% | 79.7% | 78.1% | -60.2% (active) | 41.8% | 62% | 34.6% | 34.7% | -66.5% (active)
O=C(/C=C/C12c3ccccc3C(c3ccccc31)C1C(=O)NC(=O)C12)c1ccco1 (stereo not given) | 28.7% | 30.2% | – | 11% | 24% | 17% | 55.4% | 41.1% | 45.8%
C#Cc1cccc(NC(=O)C2CCCCN2C(=O)CCl)c1 (stereo not given) | -76.1% [8.25 µM] (active) | 65.1% [8.25 µM] | 26.6% [8.25 µM] | 10.9% [8.25 µM] | -54.2% [8.25 µM] (active) | – | 36.5% [8.25 µM] | -72.9% [8.25 µM] (active) | -52.5% [8.25 µM] (active)
C=C1C(=O)O[C@H]2[C@H]1CC/C(COC(=O)NCc1ccc(Cn3c(=O)sn(-c4ccccc4)c3=O)cc1)=C\CC[C@@]1(C)O[C@@H]21 | 91.7% | 92.7% | 126% | 81.3% | 10.3% | -70.6% (active) | 114% | 39.7% | 3.5% (active)
CCOC(=O)C#Cc1c(C(=O)OCC)nnn1[C@@H]1O[C@H](COC)[C@@H](OC)[C@H]1OC | 101% | 92.9% | 97.8% | 109% | 68.5% | -58.7% (active) | 95.9% | 84.2% | -54.7% (active)
CCCC(O)Cn1ncc(C(=O)OCC)c1NC(=O)NCc1cccc(C(F)(F)F)c1 (stereo not given) | 80.1% | 84.3% | 88.2% | 103% | 58.8% | 46.5% | 95% | 80.1% | 109%
COc1cc(Cc2cc(OC)c(O)c(OC)c2)cc(OC)c1O | 87.6% | 94.2% | 88.9% | – | 89.6% | 56.5% | 84.1% | 107% | 109%
Nc1nc(N(Cc2ccccc2)c2ccccc2)c2cn[nH]c2n1 | 81.7% | 94.2% | 70% | 75.8% | 62.1% | 90.1% | 71.4% | 72.3% | 58.8%
CC1(C)N=C(N)N=C(N)N1c1ccc(S(=O)(=O)Nc2nccs2)cc1 | 101% | 104% | 95.8% | 104% | 87.2% | 91.1% | 96.1% | 99.5% | 105%
Nc1nc(N)c2c(n1)NC(c1cccc(Nc3ccnc4cc(C(F)(F)F)ccc34)c1)CC(c1ccc3c(c1)OCO3)=N2 (stereo not given) | 82.4% | 96.2% | 65.7% | – | 54.4% | 42.2% | 60.3% | 72.6% | 66.2%
O=C(C[C@]1(O)C(=O)Nc2ccc(Br)cc21)c1ccco1 | 97% | 93.8% | 106% | 105% | 102% | 88.3% | 104% | 108% | 106%
Oc1nc(NCc2ccccc2)sc1/C=C1\C=Nc2ncccc21 | 51.9% | 61.9% | 56.1% | 81.9% | 28.8% | 35.2% | 76.9% | 62.8% | 34.2%
CC(C)(C)c1ccc(C(=O)N/N=C/c2ccc(O)cc2O)cc1 | 19.1% | 26.8% | 17.9% | 0.52% (active) | 33.6% | 33.4% | 11.8% | 19.7% | 14.7%
ClC(Cl)c1nc(-c2ccccc2)n2nc(-c3ccccc3)cc2n1 | -17.6% (active) | -41.7% (active) | -3.61% (active) | -58.2% (active) | 3.98% (active) | 29.9% | -16.2% (active) | 42.9% | -40.3% (active)
CCCCCCCCCCOC(=O)c1nn(C(C)=O)c2cc(C)c(C)cc12 | 96.3% | 107% | 94.5% | 101% | 68.5% | 75.1% | 83.8% | 94.6% | 102%
